From the supplement of paper PMC10338343
± gives the standard deviation.

tested on: MILI (PIWIL2) piRISC loaded with piRNA #1 (26 nt); assay: pre-steady-state target cleavage rate (min^-1); guide: piRNA #1 5'p-UGAGGUAGUAGGUUGUAUAGUAUCCA; MIWI and MILI are mouse PIWI proteins and EfPiwi is from a freshwater sponge; tags in brackets are library labels; higher = faster piRNA-guided slicing of the target; conditions: auxiliary factor: 500 nM mouse GTSF1
Summary of the method: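 The pre-steady-state cleavage rate was obtained by Cleave-'n-Seq with a burst-and-steady-state fit. A transcribed, DNA-blocked target RNA library (0.1 nM) was mixed with 1 nM active affinity-purified piRISC carrying one synthetic guide, with or without 500 nM GTSF1 partner protein, in HEPES–potassium acetate buffer at 33 °C for 0–8 or 0–960 min. Uncleaved targets were sequenced and normalised to depth and to weakly complementary targets, with three trials pooled and k3 capped at 0.0001 min^-1.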

Row | Sequence | pre-steady-state target cleavage rate
1 | GGAGACCUAUGUAUACAACCUAUUACCUCA | 0.0697 ± 0.0079
2 | GGAGACCUUACUAUACAACCUACUGACCUCA | 0.107 ± 0.017
3 | GGAGACCUAUGAAUACAACCUACUAACUCA | 0.00512 ± 0.0027
4 | GGAGACCUUACUAUACAACCUACAACCACA | 0.0494 ± 0.013
5 | GGAGACCUAUGAUUACAUCCUACUACCUGA | 0.0052 ± 0.0025
6 | GGAGACCUAUCAAAACAACCUACUACCUCA | 0.0082 ± 0.0029
7 | GGAGACCUAACUAUACAACCUACUACCUA | 0.0998 ± 0.021
8 | GGAGACCUAUGAUUACAUCCUACAACCUCA | 0.00871 ± 0.0027
9 | GGAGACCUAUGAAAACAACCUACAACCUCA | 0.00529 ± 0.0026
10 | GGAGAGGAUACUAUACAACGCUACUACCUCA | 0.00299 ± 0.0026
11 | GGAGACCAUACUAUACAACCAACUACCACA | 0.00384 ± 0.0026
12 | GGAGACGAUACUUUAGAACCUACUACCUCA | 0.16 ± 0.01
13 | GGAGACCUAUGAAUACAUCCUACAACCUCA | 0.0119 ± 0.0025
14 | GGAGACCUAUCUAUACAACGUAGUACCUCA | 0.00772 ± 0.0031
15 | GGAGACCUAACAAUACAACCUACUACCACA | 0.0755 ± 0.019
16 | GGAGACCUAACUAUACAACCUACUACCGUCA | 0.15 ± 0.034
17 | GGAGACCUAUGUAUUCAACCUUCUACCUCA | 0.00294 ± 0.0026
18 | GGAGACCUAACUAUAGAACCUACUACCACA | 0.0663 ± 0.019
19 | GGAGAGGAUACUAUACAACCUAAUACCUCA | 0.0575 ± 0.01
20 | GGAGACCAUACUAUUGAACCUACUACCUCA | 0.153 ± 0.013

Row | Sequence | pre-steady-state target cleavage rate
21 | GGAGUGGAUACUUAACAACCUACUACCUCA | 0.157 ± 0.0088
22 | GGAGACCUAUGUAUACGACCUACUACCUCA | 0.0178 ± 0.0033
23 | GGAGACCUAACUAUACAAGCUUCUACCUCA | 0.0324 ± 0.01
24 | GGAGACCUAACUUUACAACCUACUUCCUCA | 0.0099 ± 0.0053
25 | GGAGACCUUACUAUUCAACCUAGUACCUCA | 0.0486 ± 0.011
26 | GGAGACCUAACUAUACAUCCUACAACCUCA | 0.246 ± 0.033
27 | GGAGACGUUACUAUACAACCUACUUCCUCA | 0.0496 ± 0.013
28 | GGAGACCUAUGUGUACAACCUACUACCUCA | 0.0178 ± 0.0035
29 | GGAGACCUAUGAUAUGUACCUACUAACUCA | < 0.0001
30 | GGAGACCUAUCUUAUCAACCUACUACCUCA | 0.0106 ± 0.0025
31 | GGAGACCUAACUAUACAAGGUACUACCUCA | 0.0664 ± 0.012
32 | GGAGACCUAUGAAUACAACCUACUACCUUCA | 0.00676 ± 0.0021
33 | GGAGACCUAUGAUUACAACCUACCUACCUCA | 0.00646 ± 0.0028
34 | GGAGACCUAUCUAUACAACCUACUACCCUCA | 0.132 ± 0.015
35 | GGAGACCUAUCUUUACUACCUACUACCUCA | 0.0305 ± 0.008
36 | GGAGACGAUAGUAUAGAACCUACUACCUCA | 0.158 ± 0.013
37 | GGAGACCUAUGAAUACAACCAUCUACCUCA | 0.00333 ± 0.0021
38 | GGAGACCAUACUAUACUACCAACUACCUCA | 0.00547 ± 0.0022
39 | GGAGACCUAUGAAUACAACCUACUAUCUCA | 0.00527 ± 0.0017
40 | GGAGUCGAUACUAUACAUCCUACUACCUCA | 0.313 ± 0.017
